According to PubChem BioAssay (NCI):
Values joined by “and” are separate entries in the source; they are usually repeats but may differ in a detail not shown here. Equal entries are not always repeated. This is part of a sample that, as a whole, favours compounds with a hit. Of some 83,000 tested, about 20% had one in any assay.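 96-well plates, one dose, 48 hours. Percent growth reported; active if below 10.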 Active and inactive are the calls of the source.

Legend:
Assay in all cases: NCI-60 one-dose screen, 48 h (100 = growth as untreated, 0 = no growth, -100 = all killed)
[1] = test system: NCI-H23 lung
[2] = test system: NCI-H226 lung
[3] = test system: NCI-H322M lung
[4] = test system: HOP-62 NSCLC
[5] = test system: HOP-92 NSCLC
[6] = test system: NCI-H522 lung
[7] = test system: 786-0 renal
[8] = test system: COLO 205 colon
[9] = test system: DU-145 prostate
[10] = test system: K-562 leukemia
[11] = test system: MALME-3M melanoma
[12] = test system: MDA-MB-231 breast
[13] = test system: RXF 393 renal
[14] = test system: SF-268 CNS
[15] = test system: SF-295 CNS
[16] = test system: SF-539 CNS
[17] = test system: UACC-257 melanoma
[18] = test system: M14 melanoma
[19] = test system: NCI-H460 lung; settings: 10 µM unless noted
[20] = test system: A549/ATCC NSCLC; settings: 10 µM unless noted

Measured: growth

CNC(=O)c1cc(Oc2ccc(CC(=O)Nc3cc(C(C)(C)C)nn3C)cc2)ccn1
inactive: [1]; 1 µM 50% | [1]; 10 µM 49% | [1]; 30 µM 48.9% | [2]; 10 µM 61.6% | [2]; 30 µM 49.4% | [3]; 1 µM 92.5% | [3]; 10 µM 93.4% | [3]; 30 µM 105% | [4]; 1 µM 55% | [4]; 10 µM 77.6% | [4]; 30 µM 75.1% | [5]; 1 µM 74.7% | [5]; 10 µM 93.5% | [5]; 30 µM 92.6% | [6]; 1 µM 74.3% | [6]; 10 µM 54.9% | [6]; 30 µM 71.7% | [7]; 1 µM 90.7% | [7]; 10 µM 100% | [7]; 30 µM 93.8% | [8]; 10 µM 77.1% | [8]; 30 µM 91.2% | [9]; 1 µM 91.6% | [9]; 10 µM 76.3% | [9]; 30 µM 103% | [10]; 1 µM 41.9% | [10]; 10 µM 33.9% | [10]; 30 µM 28.3% | [11]; 1 µM 60.5% | [11]; 10 µM 61.4% | [11]; 30 µM 66% | [12]; 1 µM 78.6% | [12]; 10 µM 69.1% | [12]; 30 µM 71.9% | [13]; 1 µM 98.3% | [13]; 10 µM 79.9% | [14]; 1 µM 86.9% | [14]; 10 µM 70.9% | [14]; 30 µM 98.7% | [15]; 1 µM 58.1% | [15]; 10 µM 37.1% | [15]; 30 µM 33.9% | [16]; 1 µM 67.1% | [16]; 10 µM 66.7% | [16]; 30 µM 69.2% | [17]; 1 µM 60.5% | [17]; 10 µM 55.7% | [17]; 30 µM 47.7% | [18]; 1 µM 96.5% | [18]; 10 µM 88%

Cc1nn(-c2ccc(Cl)cc2)c2ncnc(N/N=C/c3ccccc3O)c12
9.46% (active) and 12.8% (inactive): [20]
14% (inactive) and 4.62% (active): [16]; 10 µM unless noted
inactive: [1]; 10 µM unless noted 37% and 18.5% | [2]; 10 µM unless noted 52.8% and 27.9% | [5]; 10 µM unless noted 44.1% and 26.6% | [6]; 10 µM unless noted 23.3% | [9]; 10 µM unless noted 19.1% and 21% | [10]; 10 µM unless noted 18.5% and 14.7% | [12]; 10 µM unless noted 32.6% and 32.4% | [13]; 10 µM unless noted 25.7% and 14.5% | [15]; 10 µM unless noted 24.5% and 10%
33.3% (inactive) and 7.57% (active): [3]; 10 µM unless noted
48.7% (inactive) and 0.643% (active): [11]; 10 µM unless noted
active: [4]; 10 µM unless noted 7.93% and 9.97% | [19] 5.04% and 1.12% | [7]; 10 µM unless noted 8.99% and 6.59% | [14]; 10 µM unless noted 9.67% and 7.69% | [17]; 10 µM unless noted -3.7% and 9.92% | [18]; 10 µM unless noted 0.303%
18.7% (inactive) and 4.16% (active): [8]; 10 µM unless noted

Cc1cc(O)c(C(C)C)cc1N
inactive: [1]; 10 µM unless noted 97.5% and 92.7% | [2]; 10 µM unless noted 108% and 93.1% | [3]; 10 µM unless noted 122% and 102% | [4]; 10 µM unless noted 90% and 109% | [19] 121% and 103% | [5]; 10 µM unless noted 100% | [6]; 10 µM unless noted 82.5% and 86.9% | [20] 109% and 110% | [7]; 10 µM unless noted 97.2% and 105% | [8]; 10 µM unless noted 130% and 126% | [9]; 10 µM unless noted 115% and 116% | [10]; 10 µM unless noted 113% and 101% | [11]; 10 µM unless noted 113% and 112% | [12]; 10 µM unless noted 103% and 92.3% | [13]; 10 µM unless noted 119% and 115% | [14]; 10 µM unless noted 102% and 120% | [15]; 10 µM unless noted 104% and 99% | [16]; 10 µM unless noted 101% and 95.6% | [17]; 10 µM unless noted 107% and 111% | [18]; 10 µM unless noted 108% and 112%

CNc1ccc2nc3ccc(=[N+](C)C)cc-3sc2c1
9.72% (active) and 11.9% (inactive): [19]
8.78% (active) and 22.8% (inactive): [10]; 10 µM unless noted
active: [1]; 10 µM unless noted 1.76% and -7.91% | [4]; 10 µM unless noted 7.64% and 7.54% | [6]; 10 µM unless noted -19.9% and 8.62% | [20] 3.27% and 5.26% | [8]; 10 µM unless noted -22.3% and -30.4% | [11]; 10 µM unless noted -28.2% and -24.3% | [12]; 10 µM unless noted 4.03% and -13.7% | [14]; 10 µM unless noted 5.13% and 2.8% | [15]; 10 µM unless noted -7.68% and 7.95% | [16]; 10 µM unless noted -6.95% and -15.6% | [17]; 10 µM unless noted -22.2% and -27.4%
42.4% (inactive) and 7.81% (active): [9]; 10 µM unless noted
inactive: [2]; 10 µM unless noted 63% and 51.4% | [3]; 10 µM unless noted 30.7% and 28.1% | [7]; 10 µM unless noted 37.7% and 20.6% | [13]; 10 µM unless noted 58.3% and 32.9%
36.4% (inactive) and -4.83% (active): [5]; 10 µM unless noted
